Test results as given in PubChem BioAssay AID1671194 (National Center for Advancing Translational Sciences (NCATS), 2021).
The campaign covered roughly 140,000 compounds. About 240 (0.17%) were called active. Inconclusive results (about 9%) are left out. The call rests on the fitted dose curve; in most records, active means well fitted inhibition curve with a large enough effect; inconclusive means small, poorly fitted or top-dose-only effect; inactive means no such curve, though single readings can be large or run the other way. The sample as a whole holds a higher share of actives than the screen did.

Test: Primary qHTS assay for inhibitors of alpha-synuclein gene (SNCA) expression; further: nearly all actives have a fitted effect of over 45% in size
Details: HEK-293 SNCA-luciferase knock-in, luminescence, 24 h; series mostly up to 57.2 µM; activity change, negative = inhibition: at the top concentration
Text: Assay Submitter (PI): Daniel R. Scoles Ph.D.
Department of Neurology, University of Utah, Salt Lake City, Utah
Accumulation of alpha-synuclein is a main underlying pathological feature of Parkinson's disease (PD) and alpha-synucleinopathies, for which lowering expression of the alpha-synuclein gene (SNCA) is a potential therapeutic avenue. Using a cell-based luciferase reporter of SNCA expression we performed a quantitative high throughput screen (qHTS) of 155,885 compounds in dose response. The screening assay was generated using genome editing to insert the luciferase gene downstream and in frame of the SNCA gene in HEK-293 cells (1). A viability counterscreen using GF-AFC was used to eliminate cytotoxic and false positive compounds. After in silico analysis (clustering, removal of frequent hitter nuisance chemotypes), inhibitor compounds from the primary screen were selected for follow up and re-tested at 11-doses in the SNCA-luc cells (luciferase and GF-AFC confirmation), and in CMV-luc expressing cell line to flag general transcriptional repressors.
Described herein are the results of the primary screen for SNCA inhibitors; decrease in luciferase signal (inhibition of the SNCA gene expression) is the desired output for this assay.
1. Dansithong, W., Paul, S., Scoles, D. R., Pulst, S. M., and Huynh, D. P. (2015) Generation of SNCA Cell Models Using Zinc Finger Nuclease (ZFN) Technology for Efficient High-Throughput Drug Screening. PLoS ONE 10, e0136930.
SEQUENCE No. (e.g., 1, 2, 3, etc.); […] (e.g., Cells, Incubation, Reagent, etc.); VALUE; DESCRIPTION
1; Cells; 4 uL; Dispense 1500 HEK-293-SNCA-luc cells/well into Greiner 1536-well white / solid bottom tissue culture treated plate. The plate was covered with metal lids with gas-exchange holes.
2; Incubate; 24 hours; Incubate at 37C, 5% CO2, 95% RH.
3; Compounds; 23 nL; Compounds and controls were transferred via a Kalypsys Pin Tool (Wako USA) equipped with a 1536-slotted pin array. The plate was covered with metal lids with gas-exchange holes.
4; Incubate; 24 hours; Incubate at 37C, 5% CO2, 95% RH.
5; Dispense; 1 uL; Dispense Gly-Phe-7-amino-4-trifluoromethylcoumarin (GF-AFC, prepared at 125 uM in PBS) was added. The plate was covered with metal lids with gas-exchange holes.
6; Incubate; 30 min; Incubate at 37C, 5% CO2.
7; Detector; Fluorescence; Measure fluorescence with ViewLux microplate reader (PerkinElmer) equipped with 405/10 excitation and 540/25 emission filters.
8; Dispense; 3 uL; Dispense ONE-Glo ([…]) lucifase detection reagent was added to each well. Plates were covered with metal lids with gas-exchange holes.
9; Incubate; 15 min; Incubate at room temperature.
10; Detector; Luminescence; Measure luminescence with ViewLux microplate reader (PerkinElmer) equipped with clear filters.
NOTES (numbers refer to sequence above)
1; HEK-293-SNCA-luc were cultured and suspended in phenol-red free DMEM (4.5 g/L glucose, 25 mM HEPES, cat #21063 (Thermo)).
3; Compounds were added to the assay plate in an 11-point intra plate dose response, 1:3 titration in DMSO with a final concentration range of […]. Vehicle-only plates, with DMSO being pin-transferred to every well, were inserted at the beginning of screening runs to confirm expected assay performance. Activity was normalized to wells containing medium only (-100% activity, full inhibition) and SNCA-luc cells treated with DMSO vehicle control (0% activity), contained on the same plate as test samples.
10; Signals were analyzed, and dose-response curves were fit using the Hill equation. Compounds in curve classes -1.1, -1.2, -2.1, -2.2 in the SNCA-luc assay were considered active. Compounds were eliminated from further consideration if also active (curve class -1.1, -1.2, -1.3, -1.4, -2.1, -2.2, -2.3, -2.4) in the GF-AFC cytotoxicity assay.
Potency means the concentration at half of the fitted maximal effect.

Activity change, negative = inhibition, inactive:
O=C1CO[C@H]2CN(C3CCC3)C[C@H]2N1Cc1ccc(OC(F)(F)F)cc1 -24.4% [at 87.6 µM], CCOc1ccc(NC(=O)CN(Cc2ccccc2)S(=O)(=O)c2ccc(Cl)cc2)cc1 -12.9%, CC(C)(C)C(=O)N1CCc2nc(-c3ccc(Cl)cc3)nc(-c3ccccc3)c2C1 8.29%, CCCn1c(NCc2ccccc2F)nc2ccccc21 74.8%, CCN1CCN(C(=O)c2ccc3nnc(-c4ccc(OC(F)(F)F)cc4)n3c2)CC1 -1.31%, O=C(NCc1ccccc1)C1CCN(c2nccc(Nc3ccccc3Cl)n2)CC1 15.5%, O=C(Cc1ccccn1)N1CCC(C(=O)N2CCC(N3CCCC3=O)CC2)CC1 23%, O=C1NCCCCCN(C(=O)Cc2ccccc2)[C@@H]2C[C@@H](C(=O)N3CCc4ccccc4C3)C[C@H]12 -16.4%, COc1ccc(CN2CCN(c3ccccc3)CC2C)c(OC)c1OC (stereo not drawn) -13.8%, CC1=C[C@@H](CNC(=O)Nc2ccccc2)[C@H](C(C)C)C[C@H]1CC(=O)NCCN(C)C 10.4% [at 87.6 µM], O=c1c2nc(-c3ccccc3)ccc2ncn1Cc1ccccc1 126% [at 87.6 µM], CCN1C(=O)c2ccccc2Sc2ccc(NC(=O)Cc3ccc(OC)cc3)cc21 -20.1%, Oc1ccccc1CN1CCOC[C@H]1c1ncc(-c2ccc(C(F)(F)F)cc2)[nH]1 -16.2% [at 87.6 µM], O=C(NCc1cccc(F)c1)c1c[nH]c2ncccc12 38.6% [at 87.6 µM], CC(=O)N1CCN(C(=O)c2ccc3nc(-c4ccncc4)oc3c2)CC1 25.2%, COc1ccccc1CCC(=O)N1C[C@H](N)C[C@H]1C(=O)NC(C)C -20.2%, Cc1ccc(-c2ccccc2CN2CCN(C(=O)NC(C)C)CC2)cc1Cl 25.7%, COc1ccc2[nH]cc(CCNc3cc(-c4ccccc4CN(C)C)ncn3)c2c1 -19.4%, COCCN1C(=O)N(C)C(=O)C12CCN(Cc1cc(F)ccc1F)C2 (stereo not drawn) -6.12%, CN(Cc1ccccc1)C(=O)CC1CCN(C(=O)CCC2CCCC2)C1 (stereo not drawn) 5.5%, COc1cccc(CCC(=O)N2CCCN(S(C)(=O)=O)c3ccccc32)c1 15.4%, COCC(=O)N1CC(C(=O)NCCc2ccccn2)C2(CCOCC2)C1 (stereo not drawn) -5.39%, COc1ccccc1-c1[nH]nc2ncc(-c3cccc(CO)c3)nc12 40% [at 87.6 µM], O=C1NCc2ccccc2CC12CCCN2Cc1ccccc1OC(F)(F)F (stereo not drawn) -23%, CN(C)c1ccc(CN[C@H]2[C@H](O)[C@@H](N3CCC(Cc4ccccc4)CC3)[C@@H]3OC[C@H]2O3)cc1 -9.07%, CCC(=O)N1CCC2(CC1)OCC(C(=O)NCc1ccccc1)N2C(=O)c1ccc(C)cc1 (stereo not drawn) 5.47%, CC1(c2cccnc2)N(CCOc2ccccc2)C(=O)OC12CCN(C(=O)c1cccc(Cl)c1)CC2 (stereo not drawn) 1.76%, CS(=O)(=O)N(Cc1ccccn1)C1CN(C(=O)NCCc2ccccc2)C1 -15.2%, Cc1cccc(CN2CCC3(Cc4ccccc4CNC3=O)C2)c1 (stereo not drawn) 3.06%, CCOc1ccccc1C(=O)N1CCC(Cc2nc(-c3ccccc3)no2)CC1 -35.6%, N#Cc1cccc(-c2c(C(=O)NCCc3ccccc3)nc3sccn23)c1 21.4%, Cc1ccc(CNC(=O)c2ccc3c(c2)CN(Cc2cccnc2Cl)CCO3)cc1 9.94%, Cn1cccc1C(=O)N1C[C@@H](COc2ccccc2)[C@H](C(N)=O)C1 -3.67%, COc1ccc(Cl)cc1NC(=O)N1CCCC(Cn2cnc3cccnc32)C1 (stereo not drawn) -23.7%, COc1cc(OC)c(CNC(=O)c2c(C)noc2-c2cc(OC)c(OC)c(OC)c2)c(OC)c1 -14%, Cc1ccc(OCCn2c(CNc3ccccc3C)nc3ccccc32)cc1 41.7%, CCOC(=O)C1CCCN(C(=O)Cc2ccc(N(Cc3cccc(F)c3)C(=O)c3ccco3)cc2)C1 (stereo not drawn) -23.9%, CCOc1cccc(CN2CCC(Oc3ccc(-c4noc(C5CC5)n4)cc3)C2)c1 (stereo not drawn) -28.9%, CCOc1ccc(N(CC)C(=O)C2CCN(S(=O)(=O)c3cccc4nonc34)CC2)cc1 55.9%, COc1ccc(-c2cc(N3CCCC(NC(=O)c4cccc(Cl)c4)C3)n[nH]2)cc1 (stereo not drawn) 5.49%, COc1ccc(-c2nc(CN3CCOC(CN)C3)c(C)o2)c2ccccc12 (stereo not drawn) 1.15%, C=CCN(C)C(=O)[C@@H](C)C1CC[C@@]2(C)Cc3sc(NS(=O)(=O)c4ccc(Cl)cc4)nc3[C@@H](C)[C@@H]2[C@H]1O (stereo partly drawn) -14.1%, O=C1NC2(Cc3ccccc31)CN([S+](=O)([O-])c1ccccc1)C2 -1.01%

Potency, inactive:
O=C(c1ccccc1Cl)N1CCCN(c2cc(-c3ccc(F)cc3)[nH]n2)CC1

Potency, active:
CCCn1c(NCc2ccc(N(CC)CC)cc2)nc2ccccc21 17.8 µM, O=C(C1CCC(Cn2c(=O)c3sccc3n(Cc3ccccc3F)c2=O)CC1)N1CCCCC1 (stereo not drawn) 25.1 µM, CCOc1ccc(NC(=O)CSc2c3c(nc4ccccc24)CCCC3)cc1 28.2 µM, COc1ccc(-c2nc3ccncc3[nH]2)cc1 10 µM
